In all, about 310,000 compounds went through this assay and about 1,200 (0.39%) were called active. Only a sample is shown. Results with a measured potency or affinity are listed apart. Values without a mark were called inactive. How the calls were made is not given here.

The target in this experiment is Large T antigen (Simian virus 40) (UniProt P03070). Kind of experiment: SV40 large T antigen inhibitors, biochemical (AID 1903). The settings on record: SV40 large T antigen ATPase/helicase inhibition assay; at 20 µM; active compounds read high.
Sequence of Large T antigen (Simian virus 40) (P03070 whole entry, looked up): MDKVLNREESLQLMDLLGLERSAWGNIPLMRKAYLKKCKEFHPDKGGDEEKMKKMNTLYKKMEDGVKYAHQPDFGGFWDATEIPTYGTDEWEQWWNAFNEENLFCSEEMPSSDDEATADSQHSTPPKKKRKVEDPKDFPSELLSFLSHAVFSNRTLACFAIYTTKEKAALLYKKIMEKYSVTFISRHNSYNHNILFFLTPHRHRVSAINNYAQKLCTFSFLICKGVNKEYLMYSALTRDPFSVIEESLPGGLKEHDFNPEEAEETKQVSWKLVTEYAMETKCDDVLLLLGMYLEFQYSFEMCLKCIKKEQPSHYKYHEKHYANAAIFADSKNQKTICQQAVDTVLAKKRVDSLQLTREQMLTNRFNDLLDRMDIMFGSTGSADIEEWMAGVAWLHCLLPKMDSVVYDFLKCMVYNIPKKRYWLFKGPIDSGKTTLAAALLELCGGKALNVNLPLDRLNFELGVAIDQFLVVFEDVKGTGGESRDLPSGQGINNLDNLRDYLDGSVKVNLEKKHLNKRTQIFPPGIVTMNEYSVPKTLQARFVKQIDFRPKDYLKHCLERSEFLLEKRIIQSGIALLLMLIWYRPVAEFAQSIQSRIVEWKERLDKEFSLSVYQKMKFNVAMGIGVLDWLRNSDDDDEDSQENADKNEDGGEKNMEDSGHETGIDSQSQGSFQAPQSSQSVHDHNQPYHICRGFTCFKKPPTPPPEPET
What is called inhibition is the relative decrease from the control value, in per cent. As for `CCOC(=O)c1cnc(N)nc1C(F)(F)F`, the inhibition is -4.94%.

On to `O=C(COC(=O)c1ccc2c(c1)OCCO2)Nc1cc(S(=O)(=O)N2CCOCC2)ccc1Cl`, for which the inhibition is 12.3%. Then `COCCn1c(N2CCCC2)nc2c1c(=O)[nH]c(=O)n2C`, with 5.19%; and `Cc1ccc(-c2nnc(CCC(=O)N(C)Cc3nccs3)o2)s1`, with -8.55%.

As for `Nc1ccc(S(=O)(=O)c2ccc(N)c(N)c2)cc1`, the inhibition was 20.9%. For `Nc1cccc(S(=O)(=O)c2ccc(N)c(N)c2)c1`, the inhibition is 25.5%.

Take `O=C(c1cnn2c(C(F)F)cc(-c3ccccc3)nc12)N1CCCCC1c1cccnc1` (centres undefined): the inhibition was 1.99%. The value for `COc1ccc(NC(=O)c2ccc3c(c2)NC(=O)CO3)cc1OC` was -1.26%; that for `Cc1ccccc1S(=O)(=O)Cc1ccc(C(=O)NC2CC2)o1` was 11.4%; that for `CCC1=NN2C(=N)/C(=C\c3ccc(OCCOc4ccccc4)c(OC)c3)C(=O)N=C2S1` was 10.4%. The value for `COc1cc(/C=C2/C(=N)N3N=C(C)SC3=NC2=O)ccc1OS(=O)(=O)c1ccc(C)cc1` was 3.08%. Then `COc1cc(/C=C2\SC(c3ccc(C)cc3)=NC2=O)ccc1O`, with 23.4%; and `COc1cc(/C=C2\C(=N)N3N=C(S(C)(=O)=O)SC3=NC2=O)ccc1OS(=O)(=O)c1ccccc1`, with 26.3%. As to `CCOc1cc(/C=C2/C(=N)N3N=C(CC)SC3=NC2=O)ccc1OC(=O)c1ccco1`, the inhibition was 1.88%. Then `CCC1=NN2C(=N)/C(=C/c3ccc(OS(=O)(=O)c4ccc(C)cc4)c(OC)c3)C(=O)N=C2S1`, with 15.3%. `CC(CCc1ccccc1)C(=O)NO` (centres undefined): the inhibition is -1.59%. With `Cc1cc(NC(=O)c2cccc(S(=O)(=O)Nc3cccc(C(=O)O)c3)c2)no1`, the inhibition was 12.5%. Take `CCOc1ccc(N2C(=O)CC(N3CCN(C(=O)CN4CCCC4)CC3)C2=O)cc1` (centres undefined): the inhibition is 15.8%.

In the case of `CN(C)CCN(C(=O)c1ccc(S(=O)(=O)N(C)C)cc1)c1nc2cc3c(cc2s1)OCCO3`, the inhibition is 3.41%. In the case of `Cc1cccc(C(=O)N[C@H](C(=O)NCCc2ccc(S(N)(=O)=O)cc2)C(C)C)c1`, the inhibition was 9.44%. Take `CCCC(c1nnnn1CS(=O)(=O)c1ccc(C)cc1)N1CCC(C(N)=O)CC1` (centres undefined): the inhibition was 1.94%. Take `CCOc1ccc(NC(=O)CCn2ccnc2)cc1`: the inhibition is 2.19%. Take `O=C(CCCCCN1C(=O)c2ccccc2C1=O)NCCc1nc2ccccc2[nH]1`: the inhibition was 5.03%. As to `COc1ccc(Nc2nc(N3CCN(S(=O)(=O)N(C)C)CC3)nc3ccccc23)cc1`, the inhibition is 6.91%.

These data come from PubChem BioAssay AID1903 (Southern Research Specialized Biocontainment Screening …, 2009).
